# Screening results: PubChem BioAssay, National Center for Advancing Translational Sciences (NCATS)
# TDP1 inh: TDP1 (human) enzyme inhibition; recombinant TDP1, AlphaScreen DNA substrate cleavage; Potency, µM (top dose mostly 130 µM), for the others: at the highest dose activity change, negative = inhibition, hits mostly inhibitors; Q9NUW8; 350,000 compounds, 0.28% hits; note: potency is the fitted concentration of half-maximal effect; % is set by controls: 0 for no effect and ±100 for the full control effect; nearly all actives have a fitted effect of over 40% in size
# Target sequence (Q9NUW8 whole entry, looked up): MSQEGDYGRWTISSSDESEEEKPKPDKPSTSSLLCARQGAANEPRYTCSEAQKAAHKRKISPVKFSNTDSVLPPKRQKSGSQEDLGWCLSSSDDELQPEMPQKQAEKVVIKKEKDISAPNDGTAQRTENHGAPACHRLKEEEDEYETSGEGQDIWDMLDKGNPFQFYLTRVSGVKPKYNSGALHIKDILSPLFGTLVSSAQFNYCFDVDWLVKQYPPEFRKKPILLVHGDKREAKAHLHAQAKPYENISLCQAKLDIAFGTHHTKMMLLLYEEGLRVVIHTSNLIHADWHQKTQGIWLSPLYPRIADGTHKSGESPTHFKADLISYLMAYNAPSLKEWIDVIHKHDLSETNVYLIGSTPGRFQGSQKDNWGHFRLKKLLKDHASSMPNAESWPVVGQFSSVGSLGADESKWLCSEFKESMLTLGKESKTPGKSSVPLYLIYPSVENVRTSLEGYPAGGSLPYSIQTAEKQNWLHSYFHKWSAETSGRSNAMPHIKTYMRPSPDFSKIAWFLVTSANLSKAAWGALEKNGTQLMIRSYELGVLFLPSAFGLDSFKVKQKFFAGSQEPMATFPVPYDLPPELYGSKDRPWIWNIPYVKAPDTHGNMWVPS
#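 Recombinant human Tdp1 (E. coli-expressed, 1 nM final) preincubated with compounds 15 min at room temperature, then 5'-biotin/3'-phosphotyrosine-FITC DNA substrate (15 nM final) added for 5 min. AlphaScreen beads (10 ug/ml final) added 10 min; cleavage lowers signal.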
# DT40 TDP1 CPT: growth inhibition of DT40 Tdp1-/-;hTDP1 cells with camptothecin (screen for TDP1 inhibitors) | chicken DT40 Tdp1-/-;hTDP1 cells + 20 nM CPT, ATP luminescence, 48 h | Potency, µM (doses to about 46.2 µM), for inactives: top-dose activity change, negative = growth inhibition, actives largely listed as inhibitors | 420,000 compounds, 12% hits | AID 686979; note: potency is the fitted concentration of half-maximal effect; % is set by controls: 0 for no effect and ±100 for the full control effect; nearly all actives have a fitted effect of over 55% in size
#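 Chicken DT40 Tdp1-/- cells stably complemented with human TDP1 were seeded at 400 cells/well in medium containing 20 nM camptothecin, exposed to pin-transferred compounds, and grown at 37 °C for at least 48 hr. Viability was read as ATP luminescence.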
# TGFb SMAD3 inh: blocks TGF-b signaling; HepG2 CAGA-GFP TGF-b/SMAD3 reporter, GFP fluorescence, 18 h; TGF-beta stimulated, 500 pg/mL final; Potency, µM (top dose mostly 46.1 µM), inactives show at the top dose activity, negative = inhibition, actives largely listed as inhibitors; 410,000 compounds, 1.2% hits; note: potency is the fitted concentration of half-maximal effect; % is set by controls: 0 for no effect and ±100 for the full control effect; nearly all actives have a fitted effect of over 65% in size
#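 Per well, imaged GFP fluorescence of HEPG2 CAGA-GFP cells gives the signal; cells get compound, then TGF-beta (500 pg/mL final), 18 h at 37 degrees C; %Activity versus -TGF-beta and +DMSO controls.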
# IL-1B inflam inh: inhibitors of inflammasome signaling (IL-1 beta secretion). THP-1 LPS/ATP IL-1B secretion, AlphaLISA, 16 h; hits give low values. 360,000 compounds, 4.7% hits. AID 743279. activity change, % at 57.5 µM; in the data active = activity change below about -50%; inconclusive = mostly about -30% to -49%; note: % is set by controls: 0 for no effect and ±100 for the full control effect
#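 Secreted IL-1B measured by AlphaLISA bead assay after 16 h compound exposure of THP-1 cells; compounds (final up to 57.5 uM) added 1 h before LPS (250 ng/mL) and ATP (1.25 mM) stimulation; lower signal means less secretion.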
# TDP1 cell noCPT: qHTS for Inhibitors of human tyrosyl-DNA phosphodiesterase 1 (TDP1): qHTS in cells in absence of CPT; DT40 Tdp1-/- hTDP1 cells, no CPT, ATP luminescence, 48 h; Potency, µM (doses to about 46.2 µM), without a hit: at the highest dose activity change, negative = growth inhibition, most hits filed as inhibitors; 420,000 compounds, 15% hits; note: potency is the fitted concentration of half-maximal effect; % is set by controls: 0 for no effect and ±100 for the full control effect; nearly all actives have a fitted effect of over 55% in size
#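 Growth of hTDP1-complemented DT40 Tdp1-knockout cells is measured by ATP luminescence after at least 48 hr compound exposure at 37 °C, with DMSO substituting for the 20 nM CPT used in the parallel screen.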
# HepG2 viability: kills HepG2 cells in TGF-b inhibitor counter-screen; HepG2 CAGA-GFP viability, ATP luminescence, 18 h; AID 588856; Potency, µM (top dose mostly 46.1 µM), for the others: at the highest dose activity change, negative = cytotoxicity, most hits filed as cytotoxic; 410,000 compounds, 0.76% hits; note: potency is the fitted concentration of half-maximal effect
#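 HepG2 CAGA-GFP cells (1000/well, DMEM with 1% FBS) received compound, then TGF-beta at 500 pg/mL final, and were incubated 18 hours at 37 degrees C. Viability was read by CellTiter-Glo luminescence. Media-only wells were set as complete cell-killing and DMSO as no toxicity.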
# * marks the source's active call; other numbers are inactive results; ? = inconclusive; · = no result given; [ ] = dose if it differs, or a comment. Compounds with a hit are over-represented: about 18% of the library has one in this group of screens. Unless noted, calls come from the whole dose curve; as a rule, active = well fitted curve in the direction sought with a large enough effect; inconclusive = small, poorly fitted or top-dose-only effect, or another doubt; inactive = no such curve, though single readings can be large; an effect the other way counts as inactive or inconclusive.
SMILES,TDP1 inh,DT40 TDP1 CPT,TGFb SMAD3 inh,IL-1B inflam inh,TDP1 cell noCPT,HepG2 viability
COc1ccc(S(=O)(=O)N(CC(=O)NCc2ccccc2OC)c2ccc(C)cc2)cc1,-0.9%,?,?,·,?,-15.6%
CN(CC(=O)NC1CCCC1)S(=O)(=O)c1cccc(Cl)c1,1.9%,13.5%,?,8.2,13.5%,1.0%
C[C@@H](CO)NC(=O)[C@@H]1C=C2c3cccc4[nH]cc(c34)C[C@H]2N(C)C1,2.4%,?,·,·,?,·
Cc1ccc(-c2nn(C)c(=O)c3ccccc23)cc1CNC(=O)/C=C/c1ccccc1,3.8%,-24.0%,-4.8%,-19.6,?,-11.9%
Cc1cccc(OCCNc2ncccc2[N+](=O)[O-])c1,·,?,5.6%,-6.0,?,6.6%
CCOc1ccc(CN(CCc2ccc3c(c2)OCO3)Cc2ccc(C)cc2)cc1,·,?,?,·,?,-36.0%
C[C@H]1[C@H](OC(=O)CCC(=O)NCc2ccc(C(=O)O)cc2)O[C@@H]2O[C@@]3(C)CC[C@H]4[C@H](C)CC[C@@H]1C24OO3,·,0.259µM*,-14.9%,-8.0,0.0259µM*,-24.0%
CC(Cc1ccccc1)NCCC(=O)NC(C)Cc1ccccc1 (stereo unspecified),·,?,-24.6%,-14.1,?,-38.1%
COc1cc(C2c3cc4c(c(O)c3CC3COC(=O)C32)OCO4)cc(OC)c1O (stereo unspecified),2.1%,0.0708µM*,?,·,?,-1.9%
COc1ccc(-n2nnnc2C(C2CC2)N2CCC(n3c(=O)[nH]c4ccccc43)CC2)cc1 (stereo unspecified),·,?,-8.8%,?,?,-2.1%
COC(=O)C1=C(C)NC(C)=C(C(=O)NCCCN2CCC(c3ccccc3)(c3ccccc3)CC2)C1c1ccc([N+](=O)[O-])cc1 (stereo unspecified),18.7%,·,·,·,·,·
COc1c(C(C)(C)C)cc([N+](=O)[O-])c(C)c1[N+](=O)[O-],16.6%,·,·,·,·,·
CN(C(=O)Oc1ccc([N+](=O)[O-])cc1)c1ccccc1,-1.2%,4.5%,-2.5%,-56.1*,-6.4%,24.0%
COc1ccc(-n2nnnc2C(c2cccc(OC)c2OC)N2CCC(n3c(=O)[nH]c4ccccc43)CC2)cc1 (stereo unspecified),·,8.2µM*,?,-22.3,5.17µM*,-14.3%
COC(=O)C1=C(c2cc3ccccc3s2)C[C@@H]2CC[C@H]1N2C(=O)NCc1ccc(C(F)(F)F)cc1,·,?,?,-52.0*,18.4µM*,-2.0%
COc1ccccc1CNC(=O)CCC1N=C2c3ccccc3N=C(SCc3cccc(Cl)c3)N2C1=O (stereo unspecified),2.9%,?,?,·,?,-21.8%
NC[C@H](CS(=O)(=O)O)c1ccc(Cl)cc1,14.1%[56.1 µM],22.4%,·,·,-1.2%,·
COC(=O)c1ccc(NC(=O)c2cccn(Cc3ccccc3C)c2=O)cc1,5.5%,-11.6%,-4.4%,·,10.7%,-4.6%
O=c1c2ccccc2nc(-c2ccccc2)n1-c1ccc(O)cc1,-2.5%,?,-9.8%,6.8,?,-1.5%
Cc1cccc(C)c1N,6.5%,·,·,·,·,·
CC(=O)N1N=C(c2c(O)n(C)c(=O)n(C)c2=O)CC1c1ccccc1 (stereo unspecified),2.7%,?,-0.6%,77.0,14.6µM*,-6.8%
c1ccc2sc(C3(N4CCCCC4)CCCCC3)cc2c1,10.4%[56.1 µM],26.6µM*,·,·,18.4µM*,·
Cc1cccc(CCNCc2cc3cccc(C)c3[nH]c2=O)c1,5.4%,8.2µM*,0.5%,-28.5,13µM*,-38.1%
CC1OC(OC2C=C3CCC4C(CCC5(C)C(c6ccc(=O)oc6)CCC45O)C3(C)CC2)C(O)C(OC2OC(CO)C(O)C(O)C2O)C1O (stereo unspecified),·,0.164µM*,0.398µM*,-70.8*,0.184µM*,-53.9%
